This passage reports growth results from PubChem BioAssay (NCI).

Structures are written as SMILES. The panel holds about 83,000 compounds, 20% with a hit somewhere; the sample as a whole holds those more often.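 The test compound was applied at a single concentration to cells in 96-well plates for 48 hours, and percent growth was recorded.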 Values without a mark were called inactive. Calls of active or inactive are those of the source. The calls were made as follows: active = growth percent below 10; inactive = the rest.

Test systems include T-47D breast; BT-549 breast; MDA-MB-435 melanoma; SW-620 colon; MCF7 breast; HCT-116 colon; HCC-2998 colon; KM12 colon.
Holding throughout (test): NCI-60 one-dose screen, 48 h (100 = growth as untreated, 0 = no growth, -100 = all killed)
Conditions in all cases: 10 µM unless noted

Consider `C/C(=C\CCc1ccoc1)CC/C=C(\C)CCCN1CCOCC1`, for which the growth in the assay on T-47D breast was 27.4%; with BT-549 breast, 58.9%; with MDA-MB-435 melanoma, 71.8%; in the assay on SW-620 colon, 57.8%; in the assay with MCF7 breast, 28.1%; in the assay with HCT-116 colon, 39.2%. For the same compound, the growth in the assay on HCC-2998 colon is 62.3%; in the assay on KM12 colon, 56.9%.
For the compound `Cc1cc(=O)[nH]c(/C(=N/Nc2ccccc2)C(=O)c2ccc(Cl)cc2)n1`, the growth with T-47D breast is 77%; in the assay on BT-549 breast, 97.4%; in the assay with MDA-MB-435 melanoma, 108%; in the assay with SW-620 colon, 94.6%; with MCF7 breast it was 90.1%; in the assay with HCT-116 colon, 86.9%. For the same compound, the figures for the growth in the assay on HCC-2998 colon and with KM12 colon were 109% and 102%, respectively.
As to `CNCCCn1c2c(c3ccc(F)cc3c1=O)C(=O)c1cc(OC)cnc1-2`, the growth is -2.54% (active) in the assay with T-47D breast; -6.14% (active) in the assay on BT-549 breast; 4.12% (active) with MDA-MB-435 melanoma; -2.67% (active) in the assay with SW-620 colon; 0.0252% (active) with MCF7 breast; -78% (active) in the assay on HCT-116 colon. Also, the growth in the assay with HCC-2998 colon is 8% (active); in the assay with KM12 colon, -0.739% (active).
As to `CC(C)OP(=O)(OC(C)C)c1ncc(-c2ccc(C(F)(F)F)cc2)c(NC2CCCCCC2)n1`, the growth with T-47D breast was -13.8% [33.3 µM] (active); in the assay on BT-549 breast it was -95% [33.3 µM] (active); with MDA-MB-435 melanoma it was -75.2% [33.3 µM] (active); with SW-620 colon, -52.7% [33.3 µM] (active); in the assay with MCF7 breast, 0.217% [33.3 µM] (active); with HCT-116 colon, -93.4% [33.3 µM] (active). Further, the growth in the assay with HCC-2998 colon is -87.6% [33.3 µM] (active); in the assay with KM12 colon it was -95.8% [33.3 µM] (active).
As to `COc1cnc2c(c1)C(=O)c1c-2n(CCCn2ccnc2)c(=O)c2cc(F)ccc12`, the growth in the assay with T-47D breast was -9.74% (active); in the assay on BT-549 breast, -11.2% (active); in the assay on MDA-MB-435 melanoma it was -60.3% (active); in the assay with SW-620 colon, -45.2% (active); in the assay on MCF7 breast, 0.795% (active); in the assay on HCT-116 colon it was -49.9% (active). In addition, the growth is 4.65% (active) in the assay with HCC-2998 colon and 0.0466% (active) in the assay on KM12 colon.
On to `C/C(=C\CCc1ccoc1)CC/C=C(\C)CCCNc1ccc(F)cc1`, for which the growth in the assay with T-47D breast was 77.8%; with BT-549 breast, 97.1%; in the assay on MDA-MB-435 melanoma, 99.2%; in the assay with SW-620 colon, 90.6%; in the assay on MCF7 breast it was 92.8%; in the assay on HCT-116 colon it was 85.2%. The figures for the growth with HCC-2998 colon and in the assay with KM12 colon were 111% and 96.3%, respectively.
Take `O=C(/C=C/c1ccc([N+](=O)[O-])cc1)c1ccc2c3c(cccc13)CC2`: the growth is 69.1% in the assay on T-47D breast; 84% with BT-549 breast; 97.8% in the assay with MDA-MB-435 melanoma; 47.1% in the assay on SW-620 colon; 22% in the assay with MCF7 breast; 38.6% in the assay on HCT-116 colon. Also, the growth in the assay with HCC-2998 colon was 79.3%; in the assay on KM12 colon, 72.5%.
As for `COc1ccc(C(=O)/C=C/c2ccc(C)cc2)cc1OC`, the growth was 59.3% in the assay with T-47D breast; 89.8% in the assay with BT-549 breast; 97.1% in the assay with MDA-MB-435 melanoma; 24.7% with SW-620 colon; 35.5% in the assay with MCF7 breast; 30.1% in the assay with HCT-116 colon. Besides, the growth with HCC-2998 colon was 90.1%; with KM12 colon, 20.1%.
On to `COc1cc(/C=C2\CN(S(=O)(=O)c3ccc(C)cc3)C/C(=C\c3cc(CN4CCOCC4)c(O)c(OC)c3)C2=O)cc(CN2CCOCC2)c1O`, for which the growth with T-47D breast was 63.9%; in the assay with BT-549 breast it was -21.8% (active); in the assay on MDA-MB-435 melanoma, -19.7% (active); in the assay with SW-620 colon it was 3.91% (active); in the assay with MCF7 breast, 10.6%; with HCT-116 colon, -83.3% (active). In addition, the figures for the growth in the assay with HCC-2998 colon and in the assay with KM12 colon were -89.3% (active) and -74.4% (active), respectively.
Turning to `COc1cc2c(cc1OC)C(CC1(O)CCCCC1)N(S(=O)(=O)c1ccc(C)cc1)CC2` (stereo not drawn), the growth in the assay on T-47D breast was 29.7% [100 µM]; with BT-549 breast it was -1.8% [100 µM] (active); with MDA-MB-435 melanoma it was -23.1% [100 µM] (active); in the assay with SW-620 colon it was 15.6% [100 µM]; in the assay on MCF7 breast, 25.7% [100 µM]; in the assay on HCT-116 colon it was 9.09% [100 µM] (active). Besides, the growth was 39% [100 µM] in the assay on HCC-2998 colon and 4.08% [100 µM] (active) in the assay on KM12 colon.
Take `Cc1sc2nc(NCCc3cccs3)[nH]c(=O)c2c1C`: the growth in the assay on T-47D breast was 74.6%; in the assay on BT-549 breast it was 74.7%; with MDA-MB-435 melanoma, 84.2%; in the assay on SW-620 colon, 96.4%; in the assay with MCF7 breast it was 87.3%; with HCT-116 colon it was 71%. Also, the growth was 101% in the assay on HCC-2998 colon and 92.6% with KM12 colon.
Consider `O=C1NCCc2c1noc2-c1ccccc1`, for which the growth is 89.3% in the assay with T-47D breast; 97% with BT-549 breast; 106% with MDA-MB-435 melanoma; 109% in the assay on SW-620 colon; 92.9% in the assay with MCF7 breast; 88.3% in the assay with HCT-116 colon. Moreover, the growth with HCC-2998 colon was 99.9%; in the assay with KM12 colon, 103%.
With `CCCCCN(CCCCC)CCCNc1c2c(nc3ccc(Cl)cc13)CCCC2`, the growth was 38.1% with T-47D breast; 36.2% in the assay on BT-549 breast; 66.4% in the assay with MDA-MB-435 melanoma; 33.5% in the assay on SW-620 colon; 35.5% in the assay on MCF7 breast; 5.37% (active) with HCT-116 colon. In addition, the results for the growth with HCC-2998 colon and with KM12 colon were 16.3% and 55.5%, respectively.
Take `Nc1nc(Nc2ccccc2SSc2ccccc2Nc2nc(N)nc(-c3cccc(Cl)c3)n2)nc(-c2cccc(Cl)c2)n1`: the growth with T-47D breast was 68.9%; in the assay on BT-549 breast, 94.3%; with MDA-MB-435 melanoma it was 101%; in the assay on SW-620 colon it was 104%; in the assay with MCF7 breast, 82.8%; with HCT-116 colon, 90.9%. Also, the growth in the assay with HCC-2998 colon was 110%; in the assay with KM12 colon, 77%.
As to `Cc1cn(C(C=O)OC(C=O)CO)c(=O)[nH]c1=O` (stereo not drawn), the growth in the assay with T-47D breast was 99.6%; with BT-549 breast, 107%; in the assay with MDA-MB-435 melanoma, 106%; with SW-620 colon it was 105%; with MCF7 breast it was 95.1%; in the assay on HCT-116 colon, 103%. Moreover, the growth in the assay with HCC-2998 colon was 119%; in the assay with KM12 colon, 103%.
With `O=C(c1ccccc1)C(CN1CCCCC1)c1ccccc1` (stereo not drawn), the growth in the assay on T-47D breast is 34.9%; in the assay with BT-549 breast, 83.8%; with MDA-MB-435 melanoma, 23.9%; in the assay on SW-620 colon, -82.6% (active); with MCF7 breast it was 0.432% (active); in the assay on HCT-116 colon it was -100% (active). The growth is 89% in the assay on HCC-2998 colon and 14.4% in the assay with KM12 colon.
